# Source: PubChem
# A selection: hits, their analogues and other compounds. The true share with any hit is near 19%.
# HT1080NT lethal – kills 2HG-producing HT-1080-NT fibrosarcoma cells | Potency, µM (doses to about 46.1 µM), for the others: at the highest dose activity, negative = less viability, hits mostly cytotoxic | 360,000 compounds, 1.6% hits | AID 686970 | HT-1080-NT fibrosarcoma viability, CellTiter-Glo ATP luminescence, 48 h;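 note: NT is the 2HG producing partner of a matched IDH1 knockdown line; potency is the fitted concentration of half-maximal effect; 0% = DMSO-treated cells and -100% = media-only wells without cells; nearly all actives have a fitted effect of over 55% in size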
#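 HT-1080-NT fibrosarcoma cells (2HG-overproducing), 750 cells/well in RPMI with 5% FBS, dosed after 2 h and incubated 48 h at 37C. CellTiter-Glo luminescence normalized to DMSO and no-cell wells; concentration-response curves fitted and classed.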
# TDP1 cell noCPT – qHTS for Inhibitors of human tyrosyl-DNA phosphodiesterase 1 (TDP1): qHTS in cells in absence of CPT; DT40 Tdp1-/- hTDP1 cells, no CPT, ATP luminescence, 48 h; Potency, µM (highest dose often 46.2 µM), for the others: top-dose activity change, negative = growth inhibition, hits mostly inhibitors; 420,000 compounds, 15% hits; AID 686978, 2013; note: potency is the fitted concentration of half-maximal effect; nearly all actives have a fitted effect of over 55% in size
#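 A cellular qHTS used chicken DT40 cells lacking endogenous Tdp1 but carrying stably transfected human TDP1. Compounds were applied without camptothecin, and cell growth kinetics were judged by ATP-dependent luminescence after ≥48 hr.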
# IL-1B inflam inh – blocks inflammasome-driven IL-1 beta release | THP-1 LPS/ATP IL-1B secretion, AlphaLISA, 16 h; active compounds read low | activity change, % at 57.5 µM | 360,000 compounds, 4.7% hits; in the data active = activity change below about -50%; inconclusive = mostly about -30% to -49%
#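 Secreted IL-1B measured by AlphaLISA bead assay after 16 h compound exposure of THP-1 cells; compounds (final up to 57.5 uM) added 1 h before LPS (250 ng/mL) and ATP (1.25 mM) stimulation; lower signal means less secretion.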
# TDP1 cell CPT – growth inhibition of DT40 Tdp1-/-;hTDP1 cells with camptothecin (screen for TDP1 inhibitors); 420,000 compounds, 12% hits; AID 686979; chicken DT40 Tdp1-/-;hTDP1 cells + 20 nM CPT, ATP luminescence, 48 h; Potency, µM (top dose mostly 46.2 µM), for the others: at the top dose activity change, negative = growth inhibition, most hits filed as inhibitors; note: potency is the fitted concentration of half-maximal effect; nearly all actives have a fitted effect of over 55% in size
#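 Chicken DT40 Tdp1-/- cells stably complemented with human TDP1 were seeded at 400 cells/well in medium containing 20 nM camptothecin, exposed to pin-transferred compounds, and grown at 37 °C for at least 48 hr. Viability was read as ATP luminescence.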
# HT1080 IDH1KD tx – HT-1080 IDH1 knockdown cell toxicity (counter line); 360,000 compounds, 2% hits; Potency, µM (top dose mostly 46.1 µM), for the others: at the highest dose activity, negative = toxicity, actives largely listed as cytotoxic; HT-1080 IDH1 knockdown viability, ATP luminescence, 48 h;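 note: potency is the fitted concentration of half-maximal effect; 0% = DMSO wells and -100% = cell-free medium wells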
#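 CellTiter-Glo luminescence after 48 h compound exposure at 37 degrees C of IDH1-knockdown HT-1080 cells in 5% FBS RPMI. %Activity scaled between DMSO wells and cell-free media wells, with curves fitted and assigned curve classes.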
# * = called active by the depositor; ? = inconclusive; . = not tested or not shown. Unless noted, calls come from the whole dose curve; as a rule, active = well fitted curve in the direction sought with a large enough effect; inconclusive = small, poorly fitted or top-dose-only effect, or another doubt; inactive = no such curve, though single readings can be large; an effect the other way counts as inactive or inconclusive. Unless noted, % is set by controls: 0 for no effect and ±100 for the full control effect.
SMILES,HT1080NT lethal,TDP1 cell noCPT,IL-1B inflam inh,TDP1 cell CPT,HT1080 IDH1KD tx
COc1ccc(Nc2nc(-c3ccccc3)c(C(=O)Nc3cccnc3)s2)cc1,9.6%,?,?,?,3.5%
CC1CN(C(=O)CSc2nnc3c(Cl)cc(Cl)cn23)CC(C)O1 (stereo not drawn),-2.5%,-2.6%,0.7,-2.4%,-1.3%
O=C(NCCc1csc(-c2cccnc2)n1)c1cccc2ccccc12,-22.2%,23.1µM*,-1.4,16.4µM*,-3.1%
CCCc1[nH]n(-c2ccc(F)cc2)c(=O)c1C=Nc1cccc(F)c1,7.31µM*,6.51µM*,26.1,6.51µM*,14.6µM*
COc1ccc(-c2ccc3c(c2)S(=O)(=O)c2cccc(C(=O)NC4CCCCC4)c2C3=O)cc1OC,18.3%,23.1µM*,16.0,14.6µM*,11.6%
O=C1C=CC(O)C2(CO)OC12 (stereo not drawn),?,5.8µM*,-89.7*,16.4µM*,?
Cc1ccc(NC(=O)C(Nc2cccc(C)c2)c2ccccc2)cc1 (stereo not drawn),-28.6%,18.4µM*,-14.8,?,-15.6%
CC(C)CN(C)C(=O)CCc1nnc(Cc2ccc(-c3ccccc3)cc2)o1,-15.7%,11.6µM*,11.8,?,-4.7%
CCCc1cc(=O)[nH]c(SCC(=O)Nc2sc3c(c2C#N)CCC(C)C3)n1 (stereo not drawn),-10.8%,-21.7%,11.9,-27.4%,-19.0%
CCN(CC)CCCCN1c2ccccc2Sc2ccccc21,18.4µM*,20.6µM*,-70.2*,20.6µM*,23.1µM*
COC(=O)Cc1ccc(NC(=S)NCc2ccc(S(N)(=O)=O)cc2)cc1,-1.1%,-17.0%,45.4,20.6µM*,-3.3%
C=C[C@@H]1c2cccc(C)c2N(S(=O)(=O)c2ccc(C)cc2)[C@H](c2ccc(OC(C)=O)cc2)C1(C#N)C#N,?,?,7.6,?,-27.2%
COc1ccccc1CNc1nc(NCc2cnc(C)cn2)c2sccc2n1,-25.3%,?,26.1,?,-15.4%
CCCOc1ccc(NC(N)=O)cc1OCCC,15.9%,9.1%,12.1,-0.6%,14.8%
O=[N+]([O-])c1ccc(Cl)c(-c2ccc(/C=N/c3c(-c4ccco4)nc4ccccn34)o2)c1,-0.5%,?,1.7,-27.9%,-1.0%
CCOC(=O)CSc1nnc(Cc2ccc(OC)cc2)n1-c1ccccc1,-1.5%,-1.0%,8.6,14.6%,-2.3%
Cc1ccc2[nH]c3c(N4CCOCC4)ncnc3c2c1,-29.4%,?,-19.7,?,?
OC(CNC1CCCC1)COc1ccccc1Br (stereo not drawn),-10.6%,?,-5.9,-18.5%,-10.6%
Cc1cc(C)n(CC(C)NCc2cn[nH]c2-c2cccc3ccccc23)n1 (stereo not drawn),1.5%,18.4µM*,-10.4,?,-8.8%
COc1ccc(NC(=O)CSc2nc(-c3ccncc3)nn2CC(=O)N2CCCC2)cc1,-4.2%,-0.2%,6.0,-1.9%,-3.2%
CCn1nc(NS(=O)(=O)c2ccccc2[N+](=O)[O-])c2cc3ccc(C)cc3nc21,3.5%,-3.6%,9.2,4.0%,-13.3%
CCOc1ccc(NS(=O)(=O)c2ccc3[nH]cc(C(=O)NC4CCCC4)c(=O)c3c2)cc1,.,-22.9%,.,-0.8%,.
O=C(NCC1Cc2cc(F)cc(-c3cnccn3)c2O1)c1cccc(-c2ccccc2F)c1 (stereo not drawn),.,23.1µM*,.,11.6µM*,.
c1csc(-c2nc3c4ccccc4c4ccccc4c3[nH]2)c1,-24.6%,?,-5.3,20.6µM*,?
O=C1c2ccccc2C(=O)N1c1cccc(N2C(=O)c3ccccc3C2=O)n1,.,-2.0%,.,11.6%,.
SMILES,HT1080NT lethal,TDP1 cell noCPT,IL-1B inflam inh,TDP1 cell CPT,HT1080 IDH1KD tx
Cc1ccc(C(=O)C[n+]2ccc(Cc3ccccc3)cc2)cc1,-16.0%,5.8µM*,?,5.8µM*,-26.3%
Cc1ccc(C(=O)CSc2nc3ccccc3c(=O)[nH]2)cc1,2.4%,8.2µM*,0.0,5.8µM*,2.0%
CCc1ccc([C@@H]2CC=C(C(=O)O)[C@H](c3ccc(C(C)(C)C)cc3)N2S(=O)(=O)c2ccc(C)cc2)cc1,-29.2%,?,13.7,?,?
CC1Cc2ccccc2N1C(=O)/C=C/c1cccc(F)c1 (stereo not drawn),-18.4%,-28.6%,-68.6*,-0.1%,-11.8%
CC1CCCN(CCCNC(=O)c2cc3c(Cl)nc4ccccc4c3s2)C1 (stereo not drawn),?,7.31µM*,.,10.3µM*,23.1µM*
CN(C)C(=O)CSc1nc(-c2cccs2)c(-c2cccs2)[nH]1,-15.6%,-10.9%,-9.8,-22.7%,-15.7%
CCN(CC(=O)Nc1ccc(NC(C)=O)cc1)C(=O)c1ccc2c(c1)S(=O)(=O)N=C1CCCCCN12,-27.9%,-1.1%,2.6,-1.3%,-2.9%
Cc1ccc(CSc2nc3ccc(NC(=O)CC(C)C)cc3s2)cc1,.,?,.,-3.9%,.
CCOC(=O)CSc1c(-c2cccs2)[nH]c2ccccc12,18.4µM*,-16.2%,8.1,22.5%,?
COc1ccccc1C/C(N)=N/OC(=O)c1cccc([N+](=O)[O-])c1,1.5%,?,5.4,?,0.0%
Cc1nc(-c2ccccc2)sc1C1(C)CC(c2cccc([N+](=O)[O-])c2)=NO1 (stereo not drawn),-2.1%,0.9%,-9.4,-1.6%,2.9%
CCN(CC)C(=O)C1CCN(c2nnc(C)c3c(C)n(-c4ccc(Cl)cc4)nc23)CC1,.,4.0%,.,-5.4%,.
COc1ccccc1-n1cc(C(=O)NCC(=O)N2CCN(c3ccccc3)CC2)c2ccccc2c1=O,14.6%,?,-8.1,-28.3%,10.6%
CCOC(=O)c1oc2cccc(OCC(O)CNC(C)C)c2c1C (stereo not drawn),?,?,-50.1*,20.6µM*,?
COc1ccccc1OCCSc1nc2ccccc2n1CC(=O)N1CCOCC1,.,?,.,-15.3%,.
COc1ccc(CNC(=O)C2CCCN(S(=O)(=O)c3ccc(F)cc3)C2)cc1 (stereo not drawn),3.8%,?,6.9,?,4.0%
O=C(Nc1ccccc1Cl)C1CCCN(c2ncnc3c2nc2n3CCCCC2)C1 (stereo not drawn),-23.0%,14.6µM*,-62.6*,?,-10.3%
CCCCCn1cc2c(c1-c1ccc(Cl)cc1)c(=O)n(C)c(=O)n2C,.,16.4µM*,.,16.4µM*,.
CCCN1C(=S)c2ccccc2C1c1ccccc1 (stereo not drawn),4.9%,-19.8%,-2.8,25.8%,0.5%
COc1ccc(S(=O)(=O)N2CCCc3ccccc32)cc1[N+](=O)[O-],8.2µM*,-9.7%,38.5,-23.1%,8.2µM*
COc1ccc2cc(CCNC(=O)c3cccc([N+](=O)[O-])c3)c(=O)[nH]c2c1,5.8%,?,-0.4,23.1µM*,0.4%
